Assay outcomes: PubChem, several laboratories
Rows were chosen to be rich in hits. Some 3.3% of all compounds tested hit in one or more screens of this group.
Cardio protect – protects H9c2 cardiomyocytes from peroxide injury. H2O2 injury protection, ATPLite, 2 h. protection from H2O2 cell death, % at 20 µM. hit rate 0.63% among 360,000. AID 588492;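 active means compounds giving at least 50% protection of heart cells from peroxide-induced death in the single-dose screen, raw or plate-pattern-corrected value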
Efflux pump mplx – inhibitors of Candida antifungal efflux pumps expressed in yeast | S. cerevisiae Candida pump triplex, Nile Red efflux | inhibition, % at 10 µM | AID 485275 | hit rate 0.44% among 330,000;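 active means plate passing quality check with inhibition over a set limit, or well fluorescence over plate mean plus 4 SD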;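 further: Nile Red retained in pooled yeast measured as flow cytometry median fluorescence; higher means more Nile Red kept so more efflux inhibition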
PHOSPHO1 inh – blocks human PHOSPHO1 phosphatase activity; Q8TCT1; recombinant PHOSPHO1, absorbance phosphatase assay; inhibition, % at 13.3 µM; hit rate 1.1% among 290,000; AID 1565; in the data active means inhibition above about 60%
KCC2 mod – modulators of human KCC2 chloride dependent transport. KCC2 cells, thallium flux FluoZin-2 fluorescence. B-score of Tl+ flux slope (higher = more flux/activation; lower = inhibition) at 10 µM. hit rate 2.2% among 190,000. AID 1456;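 active means thallium flux slope and its plate-corrected score both differing from the plate sample mean at a set confidence after two filtering rounds, in either direction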;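 further: slope of fluorescence scaled to starting intensity during 10 to 20 s after thallium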
Calb FLC – affects C. albicans growth with fluconazole; C. albicans CaCi-2 (fluconazole-resistant clinical isolate) + fluconazole, Alamar Blue growth, 48 h; growth inhibition, % (no concentration beside the values); hit rate 0.57% among 300,000;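 active means growth inhibition above about 58% in most replicates, limit read from the data, passing the limit was not always enough; inconclusive means exactly half the replicates above a set limit; inactive means most replicates below a set limit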;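 further: all wells also contain fluconazole at 8 µg/ml as a sub-toxic cotreatment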
Of the large screens only hits and unclear results are named; the others gave an inactive call.

CC(=O)NC(c1ccc(C)cc1)c1cc([N+](=O)[O-])c2cccnc2c1O (centres undefined)	Calb FLC 108.5 (no result: KCC2 mod)
CCOc1ccc(NC(=O)c2cc(F)c(F)cc2Cl)cc1OCC	none
CCN(Cc1ccccc1)C(=O)CN1C(=O)NC(CC)(c2ccc(F)cc2)C1=O (centres undefined)	none (no result: KCC2 mod)
c1ccc(Nc2ccccc2Nc2ccccn2)nc1	none (no result: KCC2 mod)
CCS(=O)(=O)Nc1ccc(-c2nnc(SCC(=O)OC)o2)cc1	none
CCOC(=O)C1=C(COC(=O)c2cc(OC)c(OC)c(OC)c2)NC(=O)NC1C (centres undefined)	Cardio protect 60 (no result: PHOSPHO1 inh, KCC2 mod)
CC1=C(CC[C@@H](C)CO)OC2CC3C4CCC5CC(O)CCC5(C)C4CC(=O)C3(C)C12 (some centres undefined)	Cardio protect 50, Calb FLC 87 (no result: PHOSPHO1 inh, KCC2 mod)
Cc1ccc(NC(=O)CSc2nnc(-c3ccco3)c(-c3ccco3)n2)cc1	PHOSPHO1 inh 60.2
O=C(CNC(=O)c1ccccc1)NCC(=O)OCc1ccccc1Cl	PHOSPHO1 inh 60
CCOC(=O)N1CCN(S(=O)(=O)c2ccc(C(=O)N(CCCN(C)C)c3nc4ccc(Cl)cc4s3)cc2)CC1	PHOSPHO1 inh 62.8 (no result: KCC2 mod)
CSc1c[n+]2c(n1C)CCC2	PHOSPHO1 inh 81.5
Nc1cc(C(=O)O)ccc1Sc1ccccc1C(=O)O	PHOSPHO1 inh 62.8
CCOC(=O)c1c(NC(=O)c2ccccc2C(=O)O)sc2c1CCC2	none (no result: KCC2 mod)
COC(CNC(=O)c1ccc(Cn2c(=S)[nH]c3cc4c(cc3c2=O)OCO4)cc1)OC	PHOSPHO1 inh 79.0
C=CCn1c(NCc2ccc(OC)cc2O)nc2ccccc21	none (no result: PHOSPHO1 inh, KCC2 mod)
C/C(=N\NC(=S)NCCc1ccccc1)c1cccc(Br)c1	none
O=[N+]([O-])c1cccc(-c2n[nH]c(=S)n2Cc2ccccc2)c1	none
CCOC(=O)c1[nH]c(C)c(C(=O)N2CCCC(Nc3ccc(C)c(C)c3)C2)c1C (centres undefined)	none (no result: KCC2 mod)
CCN(CC)c1ccc(NC(=O)/C=C\c2ccccc2Cl)cc1	PHOSPHO1 inh 69 (no result: KCC2 mod)
CC(C)(C)NC(=O)c1cc(NC(=O)c2cccs2)cc(NC(=O)c2cccs2)c1	Cardio protect 62.9 (no result: KCC2 mod)
O=C(N1CCC(n2nc(-c3ccccc3)oc2=O)CC1)C1(c2ccccc2)CC1	none (no result: KCC2 mod)
C=CCn1c(Cc2nc3ccccc3[nH]2)n[nH]c1=S	PHOSPHO1 inh 90
Cc1ccc(OCCn2c(=O)sc3ccccc32)cc1	none
Cc1ccc(NC(=O)CN(C)C(=O)c2ccccc2Sc2ccccc2C#N)cc1	none (no result: PHOSPHO1 inh, KCC2 mod)
O=C1OC(c2cccs2)=N/C1=C\c1ccc(-c2cccc(Cl)c2)o1	none (no result: KCC2 mod)
Cc1ccc(C)c(SCC(=O)N(C)CC(=O)Nc2ccc(N3CCOCC3)cc2)c1	none (no result: PHOSPHO1 inh, KCC2 mod, Calb FLC)
Cc1ccc(-n2nc3c(=O)n(CCCC(=O)NCc4ccc(F)cc4)nc(C)c3c2C)cc1	none (no result: KCC2 mod)
O=C(NNC(=S)NCc1ccccc1)c1ccccc1OC(F)F	none
COc1cc(C(=O)NNC(=O)c2ccc3ccccc3n2)cc(OC)c1OC	Cardio protect 61 (no result: PHOSPHO1 inh, KCC2 mod, Calb FLC)
C=CCCC(=O)Nc1nc(C)c(-c2csc(Nc3ccccc3OC)n2)s1	PHOSPHO1 inh 76.8
CCOC(=O)C1=C(C)NC(C)=C(C(=O)OCC)C1C(=O)OCC(=O)NCc1ccco1	none (no result: PHOSPHO1 inh, KCC2 mod, Calb FLC)
CCOC(=O)c1sc(NC(=O)c2cc(-c3ccccc3C)nc3ccccc23)c(C#N)c1C	PHOSPHO1 inh 65, Calb FLC inconclusive
O=c1c2cc(F)ccc2[nH]c(=S)n1CCCN1CCOCC1	KCC2 mod 6.44
COC(=O)c1ccc(NC(=O)c2ccc(NC(=O)c3ccco3)cc2)cc1	Efflux pump mplx 10.8 (no result: KCC2 mod)
Cn1c(-c2ccc(N)cc2)nc2ccccc21	none (no result: Calb FLC)
N#Cc1c(-c2cccs2)cc(-c2cccnc2)nc1N	Cardio protect 72.6 (no result: KCC2 mod)
CCn1c(-c2nn(C)c(C)c2Cl)n[nH]c1=S	none
O=C1CSC(=S)N1c1ccccc1	none (no result: Efflux pump mplx, PHOSPHO1 inh, KCC2 mod, Calb FLC)
O=C(c1cc(=O)[nH]c2ccccc12)N1CCN(S(=O)(=O)c2ccc(Cl)cc2)CC1	Cardio protect 87.9 (no result: PHOSPHO1 inh, KCC2 mod, Calb FLC)
CCOc1cc2[nH]c(=S)n(Cc3ccc(C(=O)NCCCOC)cc3)c(=O)c2cc1OCC	none (no result: KCC2 mod)
Cc1sc2nc(CSCC(=O)N(CCC#N)c3ccccc3)[nH]c(=O)c2c1C	Cardio protect 64.1
COc1cc(C(=O)N/N=C(\Cc2ncc[nH]2)c2ccccc2)cc(OC)c1OC	none
COc1ccc(CCNC(=O)CCn2c(=O)c3cccn3c3cccnc32)cc1OC	none (no result: KCC2 mod)
O=C(Cc1ccc([N+](=O)[O-])cc1)NNC(=O)c1ccc2c(c1)OCO2	Calb FLC 113.2 (no result: KCC2 mod)
N/C(=N\NS(=O)(=O)c1ccccc1Cl)c1ccccn1	none (no result: PHOSPHO1 inh, KCC2 mod)
Cc1[nH]c2ccccc2c1C(=O)C(=O)N1CCN(C)CC1	PHOSPHO1 inh 68.5
CCC(C)C(NC(=O)C1CCC(C)CC1)C(=O)Nc1ccc(OC)cc1 (centres undefined)	none (no result: KCC2 mod)
O=C(c1ccco1)N1CCN(C(=O)c2ccc(COc3ccc(Cl)cc3Cl)o2)CC1	KCC2 mod -3.4 (no result: PHOSPHO1 inh)
COc1ccc2c(c1)c(C(=O)CN1CCC3(CC1)OCCO3)c(C)n2C	PHOSPHO1 inh 97.2
O=C(NCc1ccccc1)C1CCCN1C(=O)Nc1ccccc1[N+](=O)[O-] (centres undefined)	none (no result: KCC2 mod)
Cc1cc(C)n2c(Br)c(CSc3nc4ccccc4o3)nc2n1	PHOSPHO1 inh 79.7
O=C(CN1C(=O)COc2ccc(Cl)cc21)NCC1CCCO1 (centres undefined)	none (no result: KCC2 mod)
Cn1c(SCc2cc(=O)n3cc(Br)ccc3n2)nnc1C1COc2ccccc2O1 (centres undefined)	PHOSPHO1 inh 73.3
Cc1cc(Cn2nc(-c3ccccc3)cc2C(=O)NCc2cccc(Br)c2)on1	none (no result: Efflux pump mplx, PHOSPHO1 inh, KCC2 mod)
CCCCn1c(N)c(N(Cc2ccccc2OC)C(=O)c2ccc([N+](=O)[O-])s2)c(=O)[nH]c1=O	none (no result: PHOSPHO1 inh, KCC2 mod)
O=C(Nc1nc(=S)ss1)c1ccc(Cl)cc1Cl	KCC2 mod 5
CCOC(=O)CCCCCC(=O)Nc1ccc2c(c1)C(=O)N([C@@H](C)CO)C[C@H](C)[C@H](CN(C)C(=O)c1ccccc1)OCCCC[C@H](C)O2	none (no result: Efflux pump mplx, PHOSPHO1 inh, KCC2 mod, Calb FLC)
COc1cc(C)c(NC(=O)c2cccc(S(=O)(=O)N3CCCC3)c2)cc1OC	none (no result: PHOSPHO1 inh, KCC2 mod, Calb FLC)
O=C(Nc1nnc(SCc2ccc(Cl)cc2)s1)c1cnccn1	Calb FLC 79.8
COc1ccc(-c2nc3ccccc3c(=O)[nH]2)cc1	none (no result: KCC2 mod)
O=C(Nc1nc2c(ccc3ccccc32)s1)c1ccco1	none
CCOC(=O)N1C(=O)C2(CCCCC2)N(c2ccccc2Cl)C1=S	Calb FLC 100
OCCN1CCN(C(c2cccs2)c2ccc3cccnc3c2O)CC1 (centres undefined)	PHOSPHO1 inh 104.8 (no result: Cardio protect, Efflux pump mplx, Calb FLC)
CCOC(=O)c1cc2c(=O)n3cccc(C)c3nc2n(CCOC)c1=NC(=O)c1ccncc1	none (no result: Cardio protect, Efflux pump mplx, PHOSPHO1 inh, Calb FLC)
O=C(NCc1ccccc1)c1ccc(NC(=O)C2CCCCC2)cc1	none (no result: Efflux pump mplx, PHOSPHO1 inh, KCC2 mod, Calb FLC)
CCCCn1c(=NC(=O)c2cccnc2)c(C#N)cc2c(=O)n3cccc(C)c3nc21	Cardio protect 54.3, PHOSPHO1 inh 78.3
COCCNC(=O)c1ccc(Cn2c(=S)[nH]c3cc4c(cc3c2=O)OCO4)cc1	PHOSPHO1 inh 97.6 (no result: KCC2 mod)
COC(=O)c1[nH]c2ccc(C)cc2c1NC(=O)CN1CCc2cc(OC)c(OC)cc2C1	PHOSPHO1 inh 69.4 (no result: KCC2 mod, Calb FLC)
CC(C)Oc1ccc(CNC(=O)c2cc(S(=O)(=O)N3CCOCC3)cn2C)cc1	none (no result: KCC2 mod)
Cc1ccc(NC2=CC(=O)C(=O)c3ccccc32)cc1	Calb FLC 101
COc1cc(C(=C(CC(=O)O)C(=O)O)c2ccc3c(c2)OCO3)cc(OC)c1OC	none (no result: Efflux pump mplx, PHOSPHO1 inh, KCC2 mod, Calb FLC)
CC(C)OCCCNC(=S)Nc1ccc(S(N)(=O)=O)cc1	PHOSPHO1 inh 86
